# This excerpt belongs to a sample that is enriched for hits.
# Pf Dd2 growth – qHTS Primary assay for Inhibitors of Plasmodium falciparum Dd2 growth in vitro. P. falciparum Dd2 growth, SYBR Green, 72 h. Potency, µM (highest dose often 28.9 µM), for inactives: top-dose activity, negative = inhibition, hits mostly inhibitors. 4.3% of 120,000 active. AID 1347417, 2020; active = well fitted inhibition curve with a large enough effect;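 also: plate controls were DMSO vehicle for no effect and reference drug for full effect; nearly all actives have a fitted effect of over 65% in size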
#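 Readout: SYBR Green fluorescence, 485 nm excitation, 535 nm emission, after ~16 h lysis at 37C. Before that, Dd2-infected red cells (2.5% hematocrit) grew 72 h with compound, 29 uM top final concentration.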
# Active calls of the source: *; i = inactive; ! = not active in a repeat; [ ] = dose if it differs, or a comment. Potency is read from the fitted curve at half-maximal effect.
SMILES,Pf Dd2 growth
COc1cccc(-c2nc3cc4c(cc3cc2CN2CCOCC2)OCO4)c1OC,-29.6%
CCN(CC)S(=O)(=O)c1cccc(C(=O)Nc2ccccc2C(=O)Nc2ccc(OC)cc2)c1,7.08µM*
CCOC(=O)c1ccc2c(c1)[C@@H]1C=CC[C@@H]1[C@H](c1cccc(OC)c1OC)N2,0.447µM*
Cc1nc2sccn2c1C(=O)NC1CC(c2nnc(CN(C)C)n2C)C1 (stereo not drawn),-21.4%
Cc1ccc(NC(=O)CN2C(=O)COc3ccc(S(=O)(=O)N4CCCCCC4)cc32)cc1C,-8.7%
COc1ccccc1OC(C)C(=O)NCC1(N2CCOCC2)CCCCC1 (stereo not drawn),i
COc1ccc(C2(C(=O)N3CCC(CC(=O)NC4CC4)C3)CC2)cc1 (stereo not drawn),26.4%
O=C(NC1CCN(c2ccccc2)C1=O)c1cccc(Br)c1 (stereo not drawn),-15.4%
Cc1cccc(N2CCN(C(=O)c3c(C)oc4ncnc(N5CCOCC5)c34)CC2)c1C,i
CCc1cccc(C)c1NC(=O)CN1CCN(Cc2ccccc2Cl)S1(=O)=O,i
CCOc1ccc(NC(=O)CC2Nc3cccc4cccc(c34)NC2=O)cc1 (stereo not drawn),7.7%
CCCC(=O)N1Cc2ccccc2CC2(CCN(C)C2)C1 (stereo not drawn),11.2µM*
CN1C(=O)C2(CCN(Cc3cc4n(n3)CCCNC4)CC2)c2ccccc21,-28.4%
Cc1cccc(CN2C(=O)c3ccccc3S(=O)(=O)c3ccc(C(=O)NCCC4=CCCCC4)cc32)c1,-12.6%
CC1=C[C@@H](CNC(=O)c2ccccc2)[C@H](C(C)C)C[C@H]1Cc1nc2ccc(C)cc2[nH]1,-0.2%[44.1 µM]
COc1ccc(-c2noc([C@@H]3C[C@H](NCc4ccccn4)CN3C)n2)cc1,10µM*
CC1Oc2ccc(NC(=O)Cc3cccs3)cc2CN(Cc2ccc(Cl)cc2)C1=O (stereo not drawn),i
COC(=O)[C@H](Cc1ccc(OC)cc1)NC(=O)[C@@H]1CN(C(=O)c2cccc(F)c2)CCN1C(C)=O,-5.7%
CCc1ccc(-n2c(=O)c3cccnc3n2CC(=O)Nc2ccccc2C(F)(F)F)cc1,11.2µM*
COCCNC(=O)CN1CN(c2ccccc2)C2(CCN(C(=O)C3CCCCC3)CC2)C1=O,-21.2%
Cn1ccnc1C(=O)N1CC[C@H]2C(=O)NCCCCCCN(Cc3ccncc3)[C@@H]2C1,5.9%
CCOC(=O)c1cc(-c2ccc(C)cc2)n(CCC(=O)Nc2ccc(C(C)C)cc2)c1C,8.91µM*
CN(C)c1cccc(C(=O)NC2CCN(c3cc(-c4ccc(Cl)cc4)[nH]n3)C2)c1 (stereo not drawn),7.94µM*
Cc1ncc2c(n1)C[C@@H]1CC[C@H]2N1C(=O)COc1ccc(F)cc1,4.7%
COc1ccccc1C(=O)N1CCn2c(nnc2-c2ccc(Cl)cc2)C1,-2.7%
SMILES,Pf Dd2 growth
CC(=O)NC1CCN(c2nc3ncccc3o2)CC1,10.6%[44.1 µM]
C=CCNC(=O)[C@@H]1Cc2cn(Cc3ccncc3)c3cccc(c23)[C@H](CC(C)C)N1,-29.4%[44.1 µM]
Cc1nc(N)c(S(=O)(=O)c2ccccc2)c(Nc2ccc(Br)cc2)n1,17.7%
Cc1cc(NC(=O)CCc2nc3cccnc3n2Cc2cccs2)ccc1Br,84.9%[5.79 µM]
CC(=O)Nc1ccc(CN2CCC3(CC2)COc2ccccc2NC3=O)cc1,-23.4%
CCCc1nnc(C[C@@H]2C[C@@H](C(C)C)[C@H](CN3CCC(CO)CC3)C=C2C)o1,10µM*
O=C(Cc1ccccn1)N1CCCC(c2nn(-c3ccccc3)c(=O)[nH]2)C1 (stereo not drawn),-4.4%
Cc1c(/C=C(\C#N)C(=O)Nc2cccc(Cl)c2)c2ccccc2n1Cc1ccccc1Cl,3.16µM*
CCn1cc(C(=O)NCc2ccccc2Cl)c(=O)c2cc(S(=O)(=O)N3CCCCCC3)ccc21,-16.5%
C#CCSc1nc(-c2ccccc2)cc(-c2ccccc2)c1C#N,5.9%[0.594 µM]
CCC(C)NC(=O)c1sc2nc(C)c(C(=O)Nc3ccc(C)cc3C)c(-c3ccc(Cl)cc3)c2c1N (stereo not drawn),-5.4%
CC(C)CCN1C(=O)CC[C@H]2CN(C(=O)Cn3ccc(=O)[nH]c3=O)CC[C@H]21,15.7%
CCCCN(CC)C(=O)C1CCC(CNS(=O)(=O)c2cccc3nsnc23)CC1 (stereo not drawn),2.82µM*
Cc1ccc(-n2nc3c(N4CCCC(C(=O)NCc5ccc(Cl)cc5)C4)nnc(C)c3c2C)cc1 (stereo not drawn),-14.3%
CCCC1(C2CCN(C(=O)C(OC)c3ccccc3)CC2)NC(=O)N(CCc2cccs2)C1=O (stereo not drawn),-20.9%
CCOc1ccc(NC(=O)NC(C)c2c(-n3cccc3)sc(C)c2C)cc1 (stereo not drawn),-23.4%
Cc1cc(C)cc(C(=O)N2CCCC3(C2)NC(=O)N(Cc2ccc(Cl)cc2)C3=O)c1 (stereo not drawn),-27.4%
O=C1NC(=NC2CCCC2)C2(CCN(Cc3cccnc3)CC2)N1c1cc(F)cc(F)c1,-68.0%
CCOc1ccc(NC(=O)CN2CCN(Cc3ccccc3)S2(=O)=O)cc1,5.62µM*
COC[C@]1(O)CCN(C(=O)CN2CCCCCC2=O)CC1(C)C,8.7%
O=C(Nc1ccc(S(=O)(=O)N(Cc2ccccc2)c2ccccc2)cc1)c1ccc(F)cc1,69.1%
Cc1ccc(CNC(=O)c2ccc(Nc3nc4ccccc4n4nnnc34)cc2)cc1,-2.9%
O=C1NC(=NC2CCCC2)C2(CCN([S+](=O)([O-])c3ccccc3)C2)N1c1cccnc1 (stereo not drawn),12.7%
CC(C)(C)CN1CCC2(CC1)CN[S+](=O)([O-])c1cccnc1O2,8.91µM*
CC(C)(C)c1ccc(-c2cc(C[C@H]3CNCC[C@H]3CC(=O)NCc3ccc(F)cc3)no2)cc1,-2.9%
SMILES,Pf Dd2 growth
C[S+](=O)([O-])N1CCn2ncc(C(=O)Nc3ccc(Cl)cc3Cl)c2C1,14.5%
COc1ccc(S(=O)(=O)N(C)Cc2nc(-c3cccc(C)c3)no2)cc1,39.4%
COc1ccccc1/C=C/c1nc(C#N)c(NCc2ccccc2)o1,-3.2%
COc1ccc(N2CCN(C(=O)c3noc4c3CCCCC4)CC2)cc1,49.4%
O=C1COc2ccc(-c3ccsc3)nc2CN1Cc1ccccc1,-5.0%[44.1 µM]
Cc1c(CC(=O)N2CCCCC2)c(=O)oc2c(C)c3occ(C(C)(C)C)c3cc12,i
O=C(Nc1ccc(F)cc1)c1csc2c1CCCCC2,-6.7%
CN(Cc1cc(C[C@@H]2C[C@H](NCc3ncc[nH]3)C2(C)C)no1)c1ccccc1,i
CC(=O)Nc1ccc(CN2CCC3(CC2)NC(=O)c2ccccc2O3)cc1,i
COCc1ccc2c(c1)c(OC(C)(C)C(=O)NCC(F)(F)F)nn2Cc1cccnc1,5.3%[44.1 µM]
CCc1ccc(NC(=O)Cn2c(=O)n(CCCCC(=O)NCc3ccc4c(c3)OCO4)c(=O)c3ccccc32)cc1,i
CCc1ccc(NC(=O)CSc2nc3ccccc3nc2Cc2ccc(C)cc2)cc1,8.1%
Cc1cnc(CC2CCCN(C(=O)c3cccnc3)C2)n1Cc1ccc(F)cc1 (stereo not drawn),i
O=C(Nc1ccc2c(N3CCCC3)ncnc2c1)c1ccccc1Br,12.6µM*
COc1ccc(-c2cc(N3CCCC(NC(=O)c4ccccc4)C3)n[nH]2)cc1 (stereo not drawn),i
O=C(NCCCn1ccnc1)c1ccc(C2CCCNC2)cc1 (stereo not drawn),11.7%
Cc1cnc(CC2CCN(C(=O)C(C)c3ccccc3)CC2)n1Cc1ccc(F)cc1 (stereo not drawn),2.24µM*
O=C(CC1C(=O)NCCN1Cc1ccc(-c2ccccc2)cc1)NC(CO)CO (stereo not drawn),-0.6%
CC(C)c1nccn1Cc1cc(C(=O)NC(C)c2ccncn2)n[nH]1 (stereo not drawn),1.4%
COc1cc(Cl)c(C)cc1NC(=O)CCc1nc2cccnc2n1-c1ccccc1,-8.3%
COc1cccc(CC(=O)N2CCN(C(=O)c3nnn4c3COC(c3ccccc3)C4)CC2)c1 (stereo not drawn),-3.7%
COc1ccc(-c2cc(-c3cccc(OC)c3OC)cn3cncc23)cc1,1µM*
Cc1sc2c(c1C)c(=O)n(Cc1ccccc1)c(=O)n2Cc1ccc(F)cc1,46.4%
COCCCNC(=O)C1CCN(c2cnc3nccnc3c2)CC1,i

# From PubChem
